Measurements: PubChem BioAssay (NCATS)
Several values for one entry are separate records, joined by “and”; a condition that tells them apart may be missing. Equal entries are not always repeated. Records with an inconclusive call do not appear. Activity calls are given as the source filed them. Unless noted, the call rests on the fitted dose curve; in most records, active means well fitted curve in either direction with a large enough effect (not every such curve was filed as active); inconclusive means small, poorly fitted or top-dose-only effect, or another doubt; inactive means flat fitted curve, though single readings scatter.

Tests used:
[1] = Stat Signaling Pathway (AID 446);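 further: ME-180 cervical cancer cells given 40 pM IL-6 alongside compound; SIE-controlled beta-lactamase reporter measured as 460/530 nm FRET emission ratio; on the % scale 0 is the no-effect control and ±100 the full control effect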
In short: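 Overnight-plated ME-180 cells bearing a STAT Inducible Element beta-lactamase reporter; 5 h co-exposure to compound and 40 pM IL-6; values normalized to 300 pM IL-6 and 125 nM JAK inhibitor controls.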

[2] = target: Glucocorticoid receptor (Homo sapiens) (UniProt P04150); experiment: GR-GFP Redistribution (AID 450;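 active means compounds whose dose series gives a full or clear partial fitted curve of increased nuclear translocation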; further: potency means the concentration at half of the fitted maximal effect); details: U2OS GR-GFP nuclear translocation, laser cytometry, 2 h
Glucocorticoid receptor (Homo sapiens), sequence (P04150 whole entry, looked up, the tested form may be a part): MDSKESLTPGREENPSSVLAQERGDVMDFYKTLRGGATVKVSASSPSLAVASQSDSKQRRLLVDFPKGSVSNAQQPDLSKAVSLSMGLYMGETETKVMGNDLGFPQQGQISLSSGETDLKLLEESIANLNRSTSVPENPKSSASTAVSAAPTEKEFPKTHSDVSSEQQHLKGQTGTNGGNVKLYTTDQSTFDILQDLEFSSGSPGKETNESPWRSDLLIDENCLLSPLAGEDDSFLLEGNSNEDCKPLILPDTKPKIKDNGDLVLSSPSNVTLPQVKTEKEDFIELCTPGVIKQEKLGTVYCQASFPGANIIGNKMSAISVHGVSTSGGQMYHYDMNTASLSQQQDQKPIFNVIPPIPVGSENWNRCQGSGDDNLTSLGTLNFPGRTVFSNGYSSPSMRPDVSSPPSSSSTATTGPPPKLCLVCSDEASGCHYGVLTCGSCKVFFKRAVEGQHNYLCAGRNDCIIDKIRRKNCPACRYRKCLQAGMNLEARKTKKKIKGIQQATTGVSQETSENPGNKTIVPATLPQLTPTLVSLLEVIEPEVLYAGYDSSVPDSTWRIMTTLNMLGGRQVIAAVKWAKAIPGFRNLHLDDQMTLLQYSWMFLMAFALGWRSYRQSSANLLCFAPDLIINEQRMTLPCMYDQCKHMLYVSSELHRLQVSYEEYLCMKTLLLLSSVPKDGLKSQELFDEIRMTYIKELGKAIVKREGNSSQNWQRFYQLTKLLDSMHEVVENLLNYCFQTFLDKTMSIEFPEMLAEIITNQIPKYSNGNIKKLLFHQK

[3] = target: Glucocorticoid receptor (Homo sapiens) (UniProt P04150); experiment: GR-EFC Redistribution (AID 451; calls by dose curve; further: potency means the concentration at half of the fitted maximal effect); details: CHO-K1 GR-EFC translocation, beta-gal luminescence, 2 h
In short: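 Translocation of GR-ED fusion to nuclear EA restores b-gal, read by luminescence after 1 h room-temperature detection. Engineered CHO-K1 biosensor cells, 1,000/well, exposed 2 h at 37 C to titrations up to 46 uM final.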

[4] = target: Mitogen-activated protein kinase 10 (Mus musculus) (UniProt Q61831); experiment: JNK3 AlphaScreen Assay (AID 530);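 further: kinase came from lysate of stimulated human HepG2 cells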; further: potency means the concentration at half of the fitted maximal effect
In short: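 Kinase buffer: 20 mM Tris-HCl pH 7.6, 10 mM MgCl2, 1 mM DTT, 0.1 mM Na3VO4, 0.01% Tween-20; ATP 10 uM. Substrate biotin-GST-cJun(1-79), enzyme from activated HepG2 lysates. Detection by Ser73 phospho-antibody AlphaScreen.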

[5] = Cell Viability - NIH 3T3 (AID 541; active means well fitted curve in the direction sought with a large enough effect; an effect the other way counts as inactive or inconclusive;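 further: cells exposed to compound for 40 hours; nearly all actives have a fitted effect of over 25% in size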; further: potency means the concentration at half of the fitted maximal effect;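 on activity change, negative = cytotoxicity: plate controls were DMSO alone for no effect and tamoxifen positive control for full effect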); details: NIH 3T3 cell viability, qHTS; activity change, negative = cytotoxicity: at 92.2 µM (top of the series)
In short: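 qHTS format; 40 hr compound exposure, 37 °C; CellTiter-Glo luminescence (cellular ATP) read-out after 20 min at RT. Decrease in ATP = cytotoxicity; AC50 from standard Hill fit.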

[6] = Cell Viability - HUV-EC-C (AID 542; active means well fitted curve in the direction sought with a large enough effect; an effect the other way counts as inactive or inconclusive;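 further: cells exposed to compound for 40 hours; nearly all actives have a fitted effect of over 35% in size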; further: potency means the concentration at half of the fitted maximal effect; on activity change, negative = cytotoxicity: on the % scale 0 is the no-effect control and ±100 the full control effect)
In short: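 Luminescent ATP read-out (CellTiter-Glo, 20 min room temperature) after 40 hr compound treatment of HUV-EC-C cells at 37 °C. Concentration-response data fitted with the standard Hill equation to give AC50; tamoxifen and doxorubicin served as positive controls.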

[7] = Cell Viability - H-4-II-E (AID 543; active means well fitted curve in the direction sought with a large enough effect; an effect the other way counts as inactive or inconclusive;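 further: cells exposed to compound for 40 hours; nearly all actives have a fitted effect of over 35% in size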; further: potency means the concentration at half of the fitted maximal effect)
In short: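 qHTS, rat hepatoma H-4-II-E, 1500 cells/well; 40 hr compound exposure, 37 °C; CellTiter-Glo ATP luminescence after 20 min RT; AC50 by standard Hill fit.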

[8] = Cell Viability - Renal Proximal Tubule (AID 545; active means well fitted curve in the direction sought with a large enough effect; an effect the other way counts as inactive or inconclusive;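 further: cells exposed to compound for 40 hours; nearly all actives have a fitted effect of over 40% in size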; further: potency means the concentration at half of the fitted maximal effect;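 on activity change, negative = cytotoxicity: 0% = DMSO only and -100% = 100 µM tamoxifen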); details: renal proximal tubule cells viability, primary cells of rat origin; activity change, negative = cytotoxicity: at 91.7 µM (top of the series)
In short: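 Primary rat renal proximal tubule cells (1000/well) were treated with compounds for 40 hr at 37 °C in complete medium. Intracellular ATP was measured by CellTiter-Glo luminescence, and AC50 values came from Hill-equation fits of concentration-response data.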

[9] = Cell Viability - Mesenchymal (AID 546; active means well fitted curve in the direction sought with a large enough effect; an effect the other way counts as inactive or inconclusive;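 further: cells exposed to compound for 40 hours before reading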; further: potency means the concentration at half of the fitted maximal effect;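 on activity change, negative = cytotoxicity: 0% = DMSO only and -100% = 100 µM tamoxifen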); details: mesenchymal cells viability, qHTS; activity change, negative = cytotoxicity: at 91.7 µM (top of the series)
In short: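 CellTiter-Glo luminescence (intracellular ATP, 20 min room temperature) after 40 hr compound exposure at 37 °C of 1000 glomerulus-derived human kidney mesenchymal cells/well; AC50 values obtained by fitting qHTS concentration-response data to the Hill equation.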

[10] = Cell Viability - N2a (AID 540; active means well fitted curve in the direction sought with a large enough effect; an effect the other way counts as inactive or inconclusive;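 further: plate controls were DMSO alone for no effect and tamoxifen control for full effect; nearly all actives have a fitted effect of over 45% in size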)
In short: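 N2a mouse neuroblastoma, 1500 cells/well, 5 hr settle; compound 40 hr, 37 °C; CellTiter-Glo 20 min RT; luminescence; Hill-fit AC50.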

CCn1nc(C(=O)O)c(=O)c2cc3c(cc21)OCO3
inactive: outcome [1] | Potency [2] > 46 µM and > 20.6 µM | Potency [3] > 46 µM and > 20.6 µM

c1cc(CN2CCCCC2)cc(OCCCNc2nc3ccccc3s2)c1
inactive: outcome [1] | Potency [2] > 46 µM | Potency [3] > 46 µM

C[N+](C)(C)CCOC(=O)CCC(=O)OCC[N+](C)(C)C
inactive: outcome [1] | Potency [2] > 46 µM | Potency [3] > 46 µM

CCCCNc1ccc(C(=O)OCCN(C)C)cc1
inactive: outcome [1] | Potency [2] > 46 µM and > 20.6 µM | Potency [3] > 46 µM and > 20.6 µM

CCO/C([O-])=N/c1c[n+](N2CCOCC2)no1
inactive: outcome [1] | Potency [2] > 46 µM and > 20.6 µM | Potency [3] > 46 µM and > 20.6 µM | Potency [4]

COCC(=O)O[C@]1(CCN(C)CCCc2nc3ccccc3[nH]2)CCc2cc(F)ccc2[C@@H]1C(C)C
inactive: outcome [1] | Potency [2] > 46 µM | Potency [3] > 46 µM

Cc1nc2sccn2c(=O)c1CCN1CCC(=C(c2ccc(F)cc2)c2ccc(F)cc2)CC1
inactive: outcome [1] | Potency [2] > 46 µM and > 20.6 µM | Potency [3] > 46 µM | Potency [4]

O=C(CCNNC(=O)c1ccncc1)NCc1ccccc1
inactive: outcome [1] | Potency [2] > 46 µM and > 20.6 µM | Potency [3] > 46 µM and > 20.6 µM | Potency [4]

CC(=O)Nc1nnc(S(N)(=O)=O)s1
inactive: outcome [1] | Potency [2] > 46 µM and > 20.6 µM | Potency [3] > 46 µM and > 20.6 µM | Potency [4]

COc1ccc2c(c1OC)C(=O)O[C@@H]2[C@H]1c2c(cc3c(c2OC)OCO3)CCN1C
inactive: outcome [1] | Potency [2] > 46 µM and > 20.6 µM | Potency [3] > 46 µM

Cc1ccc(S(=O)(=O)NC(=O)NN2CCCCCC2)cc1
inactive: outcome [1] | Potency [2] > 46 µM and > 20.6 µM | Potency [3] > 46 µM and > 20.6 µM

CCCCNc1c(C(=O)OCC)c(C)nc2c1cnn2CC
inactive: outcome [1] | Potency [2] > 46 µM and > 20.6 µM | Potency [3] > 46 µM and > 20.6 µM | Potency [4]

CC(=O)Oc1cc(C(C)C)c(OCCN(C)C)cc1C
inactive: outcome [1] | Potency [2] > 46 µM and > 20.6 µM | Potency [3] > 46 µM and > 20.6 µM

c1cnc(N2CCN(Cc3ccc4c(c3)OCO4)CC2)nc1
inactive: outcome [1] | Potency [2] > 46 µM and > 20.6 µM | Potency [3] > 46 µM and > 20.6 µM

CN(C)CCCN1c2ccccc2Sc2ccc(C(F)(F)F)cc21
inactive: outcome [1] | Potency [2] > 46 µM and > 20.6 µM | Potency [3] > 46 µM and > 20.6 µM

CCN1CCc2nc(N)oc2CC1
inactive: outcome [1] | Potency [2] > 46 µM | Potency [3] > 46 µM

O=C(O)CN(CCOCCOCCN(CC(=O)O)CC(=O)O)CC(=O)O
inactive: outcome [1] | Potency [2] > 46 µM | Potency [3] > 46 µM | Potency [4]

CCCOc1ccccc1-c1nc2n[nH]nc2c(=O)[nH]1
inactive: outcome [1] | Potency [2] > 46 µM and > 20.6 µM | Potency [3] > 46 µM and > 20.6 µM | Potency [4]

CN(C)CC/C=C1\c2ccccc2COc2ccccc21
inactive: outcome [1] | Potency [2] > 46 µM and > 20.6 µM | Potency [3] > 46 µM and > 20.6 µM

CC(C)[N+](C)(CCOC(=O)C1c2ccccc2Oc2ccccc21)C(C)C
inactive: outcome [1] | Potency [2] > 46 µM and > 20.6 µM | Potency [3] > 46 µM and > 20.6 µM

O=C(O)CP(=O)(O)O
inactive: outcome [1] | Potency [2] > 46 µM | Potency [3] > 46 µM and > 9.22 µM

CCC(=O)c1ccc2c(c1)N(CCCN(C)C)c1ccccc1S2
inactive: outcome [1] | Potency [2] > 46 µM | Potency [3] > 46 µM | Potency [4]

O=C1NCN(c2ccccc2)C12CCN(CCCC(c1ccc(F)cc1)c1ccc(F)cc1)CC2
inactive: outcome [1] | Potency [2] > 46 µM and > 20.6 µM | Potency [3] > 46 µM and > 20.6 µM

CCNC(=O)N1CCN(CCCC(c2ccc(F)cc2)c2ccc(F)cc2)CC1
inactive: outcome [1] | Potency [2] > 46 µM | Potency [3] > 46 µM | Potency [4]

CCN(CC)CCNC(=O)c1cc(S(C)(=O)=O)ccc1OC
inactive: outcome [1] | Potency [2] > 46 µM and > 20.6 µM | Potency [3] > 46 µM and > 20.6 µM

NC(N)=NC(=O)Cc1c(Cl)cccc1Cl
inactive: outcome [1] | Potency [2] > 46 µM and > 20.6 µM | Potency [3] > 46 µM and > 20.6 µM

CC1=NS(=O)(=O)c2cc(Cl)ccc2N1
inactive: outcome [1] | Potency [2] > 46 µM and > 20.6 µM | Potency [3] > 46 µM and > 20.6 µM

CN/C(=C\[N+](=O)[O-])NCCSCc1ccc(CN(C)C)o1
inactive: outcome [1] | Potency [2] > 46 µM and > 20.6 µM | Potency [3] > 46 µM and > 20.6 µM

Cc1nc2ccccn2c(=O)c1CCN1CCC(C(=O)c2ccc(F)cc2)CC1
inactive: outcome [1] | Potency [2] > 46 µM and > 20.6 µM | Potency [3] > 46 µM

CN1CCN(C2=Nc3ccccc3Oc3ccc(Cl)cc32)CC1
inactive: outcome [1] | Potency [2] > 46 µM and > 20.6 µM | Potency [3] > 46 µM and > 20.6 µM

CN(C)C(=O)Oc1cccc([N+](C)(C)C)c1
inactive: outcome [1] | Potency [2] > 46 µM and > 20.6 µM | Potency [3] > 46 µM and > 20.6 µM

CN(C)CCN(Cc1cccs1)c1ccccn1
inactive: outcome [1] | Potency [2] > 46 µM and > 20.6 µM | Potency [3] > 46 µM and > 20.6 µM

Cc1nc2c([nH]1)c(=O)n(C)c(=O)n2Cc1ccco1
inactive: outcome [1] | Potency [2] > 46 µM | Potency [3] > 46 µM | Potency [4]

CN(C)CCOC(=O)COc1ccc(Cl)cc1
inactive: outcome [1] | Potency [2] > 46 µM and > 20.6 µM | Potency [3] > 46 µM and > 20.6 µM | Potency [4]

O=C(O)CN(CCN(CC(=O)O)CC(=O)O)CCN(CC(=O)O)CC(=O)O
inactive: outcome [1] | Potency [2] > 46 µM and > 20.6 µM | Potency [3] > 46 µM and > 20.6 µM

CCCN(CCC)CCc1cccc2c1CC(=O)N2
inactive: Potency [2] > 46 µM | Potency [3] > 46 µM

NCCCNCCSP(=O)(O)O
inactive: outcome [1] | Potency [2] > 46 µM | Potency [3] > 46 µM | Potency [4]

CCCC(C(=O)OCCN(CC)CC)(c1ccccc1)c1ccccc1
inactive: outcome [1] | Potency [2] > 46 µM and > 20.6 µM | Potency [3] > 46 µM and > 20.6 µM | Potency [4]

COC(=O)[C@H]1[C@H]2C[C@@H]3c4[nH]c5cc(OC)ccc5c4CCN3C[C@H]2C[C@@H](OC(=O)c2cc(OC)c(OC)c(OC)c2)[C@@H]1OC
inactive: Potency [4] | activity change, negative = cytotoxicity [5] -19.4%
active: Potency [6] 50.1 µM | Potency [7] 31.6 µM | activity change, negative = cytotoxicity [8] -101% | activity change, negative = cytotoxicity [9] -90.3%

Nc1ncn([C@@H]2O[C@H](CO)[C@@H](O)[C@H]2O)c(=O)n1
active: Potency [5] 5.01 µM | Potency [8] 15.8 µM | Potency [9] 31.6 µM
inactive: Potency [6]

CC(C)(Oc1ccc(CCNC(=O)c2ccc(Cl)cc2)cc1)C(=O)O
inactive: outcome [1] | Potency [2] > 20.6 µM | Potency [3] > 20.6 µM | Potency [4]

O=c1[nH]c(=O)n([C@H]2C[C@H](O)[C@@H](CO)O2)cc1Br
inactive: outcome [10] | activity change, negative = cytotoxicity [5] -17.9% | Potency [6] | Potency [7] | activity change, negative = cytotoxicity [8] -3.47% | Potency [9]

CN(C)CCCN1c2ccccc2Sc2ccccc21
inactive: outcome [1] | Potency [4]

COc1ccc([C@@H]2Sc3ccccc3N(CCN(C)C)C(=O)[C@@H]2OC(C)=O)cc1
inactive: Potency [2] > 46 µM and > 20.6 µM | Potency [3] > 46 µM

COC(=O)[C@@H](N)Cc1ccc(O)c(O)c1
inactive: outcome [1] | Potency [4]

Cc1ccc(=O)n(-c2ccccc2)c1
inactive: outcome [1]
active: Potency [4] 12.6 µM

COc1ccc(CN(CCN(C)C)c2ccccn2)cc1
inactive: outcome [1] | Potency [2] > 46 µM and > 20.6 µM | Potency [3] > 46 µM and > 20.6 µM | Potency [4] | outcome [10] | activity change, negative = cytotoxicity [5] -13.1% | Potency [6] | Potency [7] | activity change, negative = cytotoxicity [8] 7.61% | Potency [9]

CN(C)C(=O)Oc1ccc[n+](C)c1
inactive: outcome [1] | Potency [2] > 46 µM and > 20.6 µM | Potency [3] > 46 µM | Potency [4]
